The results in this text go back to PubChem BioAssay.

SMILES strings stand for the structures.

The test has as its target Calmodulin-1 (Homo sapiens) (UniProt P0DP23). In words: small molecules binding calmodulin-1 with EGTA – biochemical, small-molecule microarray, Cy5-labelled CALM1, profiling panel (AID 1111).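 Also: labelled calmodulin applied in Tris saline Tween buffer holding calcium plus EGTA and DTT.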 Particulars: Cy5-CALM1 binding fluorescence, higher = more signal.
`COCCOC(=O)N1C(=O)[C@@]2(c3cc(C#CC4(O)CCCCCC4)ccc31)[C@H](C(=O)N1CCCCCCC1)[C@H]1C(=O)O[C@H](c3ccccc3)[C@H](c3ccccc3)N1[C@@H]2c1ccc(O)cc1` gave a composite z-score of 1.31.
With `C=CCC(OC(C)=O)[C@@H]1[C@@H](N(Cc2cc3ccccc3o2)C(=O)Cc2ccc(F)cc2)c2cc(OCCCO)ccc2N1C(=O)c1ccc(-c2ccccc2)cc1` (some centres not stated), the composite z-score is -0.302.
Regarding `O=C(CS)NCCCCCNC(=O)[C@H]1C[C@H]2C(=O)N[C@@H](Cc3ccccc3)C(=O)N2[C@H]1c1ccc(O)cc1`, the composite z-score stood at 0.741.
In turn, `CO[C@H]1COC(=O)CC=C[C@@H](C)COC(=O)[C@@H](C)NC(=O)CC=C[C@@H]1C` came in with a composite z-score of -3.42.
For `CCC(=O)[C@]12O[C@@]3([C@@H]4C(=O)OCC[C@@H]41)N(Cc1ccccc1)C(C)=C(C(=O)OC)[C@@H](c1ccccc1)N3C2=O`, the composite z-score was -0.146.
For the compound `C[C@]1(C(=O)NCCN2CCOCC2)c2ccccc2C(=O)N(Cc2ccccc2)[C@H]1c1ccc(CO)cc1`, the composite z-score was -0.193.
`CC[C@H]1C2=C3C(CC[C@H]4C(OC)OC[C@](C)([C@@H]34)N(C(=O)OC(C)(C)C)C2)C(CO)C1CO` (some centres not stated) yielded a composite z-score of 2.27.
The result for `O=C1c2ccccc2[C@@]2(Cc3ccccc3N(CC(F)(F)F)C2=O)[C@H](c2ccc(CO)cc2)N1C1CCCCC1` reads -0.575.
In the case of `C=C(C(=O)CC[C@H](OC(=O)c1ccccc1-c1ccccc1C(=O)O)c1ccc(CO)o1)C(C)C` it was 0.506; in that of `CC1=C([C@H](O)CCc2ccccc2)[C@H](CO)[C@@H]2C(=O)N(Cc3ccccc3)C(=O)[C@@H]2C1`, 0.62; in that of `O=C1O[C@H](c2ccccc2)[C@H](c2ccccc2)N2[C@H]1[C@@H](C(=O)NC[C@H](O)c1ccccc1)[C@]1(C(=O)Nc3ccc(C#CC4=CCCCC4)cc31)[C@H]2c1ccc(OCCO)cc1`, 0.977.
`COc1cc(Cc2cc3c(c(CCc4ccccc4)n2)[Si](C(C)C)(C(C)C)OC3)cc(OC)c1OC` showed a composite z-score of -0.358.
As for `CO[C@H]1O[C@H](CO)[C@@H](OC(=O)CCc2ccccc2)[C@@H]2OC(=O)[C@H](Cc3cccc(Br)c3)C/C=C/C[C@@H](Cc3cccc(Br)c3)C(=O)O[C@@H]12`, the composite z-score is -0.638.
Compound `Cc1ccc(S[C@]2(C(=O)NCCCN(C)C)CC(=O)N(C3CCCCC3)[C@@H]2c2ccc(CO)cc2I)cc1` displayed a composite z-score of -0.454.
Compound `COC(=O)[C@@]1(Cc2ccccc2CN=[N+]=[N-])N=C(c2ccc(OCCCO)cc2)O[C@H]1c1ccccc1N=[N+]=[N-]` showed a composite z-score of 0.173.
The result for `CO[C@@H]1COC(=O)[C@H](C)NC(=O)CC=C[C@@H](C)[C@H](OC)COC(=O)[C@H](C)NC(=O)CC=C[C@H]1C` reads -0.202; that for `COCCOC(=O)N1C(=O)[C@@]2(c3cc(C#CCNC(N)=O)ccc31)[C@H](c1ccc(OCCO)cc1)N1[C@H](c3ccccc3)[C@H](c3ccccc3)OC(=O)[C@H]1[C@@H]2C(=O)Nc1nc2ccccc2s1`, 0.669; that for `C=CC[C@@]1(C(=O)N2CCOCC2)N=C(c2ccc(OCCCO)cc2)O[C@@H]1c1ccccc1`, 0.0981.
As for `COc1cc2c(cc1OC)CN(C(=O)[C@H]1[C@@H]3C(=O)O[C@@H](c4ccccc4)[C@@H](c4ccccc4)N3[C@@H](c3ccc(O)cc3)[C@]13C(=O)Nc1ccc(C#CC4(O)CCCCCC4)cc13)CC2`, the composite z-score worked out at 2.21.
In the case of `O=C/C=C/c1ccccc1Cl` it was 0.387; in that of `C=CCC(OC(C)=O)[C@@H]1[C@@H](N(Cc2cccc3ccccc23)C(=O)Cc2ccc(F)cc2)c2cc(OCCCO)ccc2N1C(=O)Cc1ccc2ccccc2c1` (some centres not stated), -0.571; in that of `CC(=O)NCCCC[C@@H]1NC(=O)[C@@H]2C[C@H](C(=O)NCCCCCNC(=O)CS)[C@H](c3ccc(O)cc3)N2C1=O`, -0.592.
The result for `C[N+](C)(C)CCCCNC(=O)[C@@H]1C[C@@H]2C(=O)N3CCC[C@H]3C(=O)N2[C@@H]1c1cccc(OCCO)c1` reads -0.794.
In the case of `O=C(NCC(O)CO)[C@]1(Cc2ccccc2)N=C(c2ccc(OCCCO)cc2)O[C@@H]1c1ccccc1` (some centres not stated) it was 2.61; in that of `COC(=O)Cn1c(C(=O)N2CCCC2)cc2c1C[C@H]1CN(C(=O)c3ccccc3)[C@@](Cc3ccccc3)(C(=O)OC)[C@@H]21`, 0.79; in that of `CCOC(=O)[C@H]1C/C=C/C[C@H](C(=O)OCC)C(=O)O[C@H]2[C@@H](OC)O[C@H](CO)[C@@H](OC(=O)Nc3ccc(Br)cc3)[C@@H]2OC1=O`, 1.64.
`CO[C@@H]1COC(=O)[C@@H]2CCCN2C(=O)CC=C[C@@H](C)[C@H](OC)COC(=O)[C@@H]2CCCN2C(=O)CC=C[C@H]1C` registered a composite z-score of -1.35.
